Data from PubChem BioAssay (NCATS).
Records with an inconclusive call do not appear. Values without a mark were called inactive. The source made the active and inactive calls. The call rests on the fitted dose curve; in most records, active means well fitted cell-killing curve with a large enough effect; inconclusive means small, poorly fitted or top-dose-only effect, or effect the other way; inactive means no such curve, though single readings can be large or run the other way.

experiment: qHTS for Antimalaria activity screened against the NCATS CANVASS Library (AID 1347380); conditions: P. falciparum Dd2 growth, SYBR Green fluorescence, 72 h; series mostly up to 28.7 µM; activity change, negative = inhibition: at the top concentration
Excerpt: Natural products and their derivatives continue to be wellsprings of nascent therapeutic potential. However, many laboratories have limited resources for biological evaluation, leaving their previously isolated or synthesized compounds largely or completely untested. To address this issue, the Canvass library of natural products was assembled (https://tripod.nih.gov/canvass), in collaboration with academic and industry researchers, for quantitative high-throughput screening (qHTS) across a diverse set of cell-based and biochemical assays. The pure (>85% purity by liquid chromatography/mass spectrometry [LC/MS]) Canvass library of 346 natural products were submitted by 45 academic laboratories and companies around the world. We collected pure natural products to circumvent deconvolution and structure elucidation due to time and resource limitations. The library was formatted into 1536-well plates and evaluated in 50 qHTS (in an 11-pnt concentration series) bioassays with broad scope of disease-relevant mechanisms. The resulting data set from 50 different assays was then systematically analyzed to identify overall trends and specific natural products with interesting biological activities. Reported herein are the results of each individual qHTS and their corresponding assay protocol. The proliferation assay assesses the ability of compounds to inhibit the proliferation and/or have cytotoxic effects (72 hr) against the asexual erythrocytic growth of Plasmodium falciparum Dd2, as determined by a SYBRGreen fluorescence assay. National Center for Advancing Translational Sciences (NCATS), Rockville, MD National Institute of Health (NIH), Bethesda, Maryland
Malaria-screen protocol: Assay adopted from Plouffe et al. 2008 PNAS 105: 9059; PMID: 18579783. 1. In a biosafety cabinet, 3 uL of complete Malaria Growth Media (1x RPMI 1640 with L-glutamine + 5.5 g/L Albumax II + 367 uM Hypoxanthine + 25 mM HEPES + 0.25% Sodium Bicarbonate + 35 uM Gentamicin sulfate) was dispensed into a 1536-well black clear Cyclo-Olefin Polymer plate (Aurora Microplates) using a Multidrop Combi (Thermo Fisher Scientific Inc.). 2. 23 nL of compounds (in DMSO solution) were pin transferred into the assay plates using the Kalypsis pin-tool equipped with a 1536 well pin heads. Dihydroartemisinin (working concentration 29 uM) was used as a control and pin transferred (23 nL) at a titration series, final concentration 56 pM - 1.84 uM. 3. In a biosafety cabinet, five microliter of Malaria-infected RBCs: hematocrit 4% (final concentration of 2.5%), 0.3% parasitemia was added to the assay plates using the Multidrop Combi (Thermo Fisher Scientific Inc.). 4. The assay plates were incubated for 72 hours at 37C, 5% O2, 5% CO2, 90%N2, 95% humidity. 5. In the biosafety cabinet, 2 uL of Lysis buffer (20 mM Tris-HCl + 10 mM EDTA + 0.16% saponin + 1.6% Triton-X + 10x SYBR Green) was added to the assay plates using the Multidrop Combi followed by a 25 sec shake immediately after dispensing. 6. The assay plates we incubated further for 18 hours at 37C, 5%O2, 5% CO2, 90%N2, 95% humidity. 7. The fluorescence signal was read using the EnVision (PerkinElmer) plate reader (bottom read) using a 485/14 nm excitation and 535/25 nm emission filters.

Row | SMILES | activity change, negative = inhibition | Potency
1 | C1=C2CCCN[C@H]2C2CC1[C@H]1CCCCN1C2 (stereo partly drawn) | -37.2% | –
2 | C=CC(C)(C)[C@@]12C[C@H]3C(=O)N/C(=C/c4cnc[nH]4)C(=O)N3[C@@H]1Nc1ccccc12 | – | 298 nM (active)
3 | CC(C)CC1C(=O)O[C@H](C(C)C)C(=O)N(C)C(CC(C)C)C(=O)O[C@@H](C(C)C)C(=O)N(C)C(CC(C)C)C(=O)O[C@H](C(C)C)C(=O)N(C)C(CC(C)C)C(=O)O[C@@H](C(C)C)C(=O)N1C (stereo partly drawn) | – | 747 nM (active)
4 | C[C@]12CC(O)C3[C@@H](CCC4C[C@@H](O)CC[C@@]43CO)[C@@]1(O)CC[C@@H]2C1=CC(=O)OC1 (stereo partly drawn) | -32.5% | –
5 | C/C=C1/CN2CC[C@]34C(=C(C(=O)OC)[C@H]1C[C@H]23)Nc1ccccc14 | -40.5% | –
6 | C=CC(C)(C)[C@@]12C[C@H]3C(=O)N/C(=C\c4cnc[nH]4)C(=O)N3[C@@H]1Nc1ccccc12 | -71.1% | –
7 | c1ccc2nc3c(cc2c1)[nH]c1ccccc13 | -37.7% | –
8 | C=C(C)[C@H]1C(=O)c2c3c(cc4c5c(n1c24)[C@@]1(C)[C@@H](CC[C@H]2[C@](C)(/C=C/C=C(\C)C(=O)O)[C@@H](O)CC[C@@]21C)C5)C1=CC(C)(C)OC(C)(C)[C@H]1[C@@H]3O | – | 7470 nM (active)
9 | C[C@]12CC(O)C3[C@@H](CC[C@@H]4C[C@@H](O)CC[C@]34CO)[C@@]1(O)CC[C@@H]2C1=CC(=O)OC1 (stereo partly drawn) | -47.6% | –
10 | CCCC[C@@H](C)/C=C1/CN2CCC[C@H]2[C@@](C)(O)[C@@H]1O | -45.4% | –
11 | CCCCC1CC[C@H]2CCCC(CCC)N12 (stereo partly drawn) | -17.6% | –
12 | CC[C@H]1CN2CCc3c([nH]c4cccc(OC)c34)[C@@H]2C[C@@H]1/C(=C\OC)C(=O)OC | -74.1% | –
13 | C/C=C1/CN2CC[C@@]34c5ccccc5N(C)[C@@H]3[C@@H]2C[C@@H]1[C@H]4C(=O)OC | -57.8% | –
14 | CO[C@H]1[C@H](O[C@H]2CC[C@]3(C=O)[C@H]4CC[C@]5(C)[C@@H](C6=CC(=O)OC6)CC[C@]5(O)[C@@H]4CC[C@]3(O)C2)O[C@H](C)[C@H](O)[C@@H]1OC | -47.1% | –
15 | CC[C@]12C=CCN3CC[C@]4(C(=C(C(=O)OC)C1)Nc1ccccc14)[C@@H]32 | – | 42 nM (active)
16 | C[C@]12CCC3[C@@H](CC[C@@H]4C[C@@H](O)CC[C@]34CO)[C@@]1(O)CC[C@@H]2C1=CC(=O)OC1 (stereo partly drawn) | -18.9% | –
17 | C/C(=C\[C@H](C)C(=O)C[C@H](O)CC1CC(=O)NC(=O)C1)[C@@H]1OC(=O)/C=C/CC/C=C/C=C/[C@@H]1C | – | 941 nM (active)
18 | CCCC[C@@H]1CC[C@H]2CCCC(CCCO)N12 (stereo partly drawn) | – | 10.6 nM (active)
19 | C/C=C1/CN2C3CC1C1=CCC(=O)N4c5ccccc5[C@@]3(C[C@@H]2C2=C[C@H]3C5CC6N(CC[C@@]67c6ccccc6N(C2=O)[C@@H]37)C/C5=C/C)[C@H]14 (stereo partly drawn) | – | 1330 nM (active)
20 | CO[C@@]12c3c(C)cc(O)c4c(=O)occ(c34)C(=O)[C@@H]1[C@]13COC(=O)c4c(O)cc(C)c(c41)C(=O)[C@H]2[C@@H]3OC(C)=O | – | 7.5 nM (active)
21 | C/C=C(\C)C(=O)O[C@@H]1[C@@H](O)[C@@H]2O[C@H]3[C@H](O[C@@H](CCCCC)CCCCCCC(=O)CCC(=O)OC[C@@H](O2)[C@H]1OC(=O)/C=C/c1ccccc1)O[C@H](C)[C@H](OC(C)=O)[C@@H]3O | – | 37.5 nM (active)
22 | COC1=C(C2=C(OC)C(=O)c3cc4c(c(O)c3C2=O)C(=O)O[C@H](C)C4)C(=O)c2c(cc3c(c2O)C(=O)O[C@H](C)C3)C1=O | -62.2% [at 9.58 µM] | –
23 | CO[C@H]([C@@H](C)[C@H]1O[C@]1(C)C[C@H](C)/C=C/C=C(\C)[C@H]1O[C@@H](CC(=O)O)CC[C@@H]1C)[C@@H](C)O | – | 66.6 nM (active)
